Values without a mark were called inactive.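 How the source made its calls: active = AUC reduced over 20% with Padj below 0.05 in at least 2 of 3 replicates; inactive = otherwise.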
How the values were obtained:
[1] = system: Roseburia intestinalis; assay: growth AUC relative to DMSO control (median of replicates) (fraction); higher = more growth (less inhibition), active = hit call of the paper; conditions: 20 µM; 24 h
Summary of the method: (§1)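 OD600 was recorded every hour for 24 h in anaerobic monocultures of gut bacteria kept at 37 °C in mGAM, seeded at OD600 0.05 and given 20 µM compound in 1% DMSO. The area under each growth curve was scaled to the plate median of solvent-only wells, or to row and column medians for the industrial chemical plate. Before this step, the minimum OD was set to 0. Reported values are medians of three biological replicates run on separate days.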

[2] = system: Streptococcus salivarius; assay: as above; conditions: 20 µM; 24 h
Summary of the method: as §1

| Structure (SMILES) | growth AUC [1] | growth AUC [2] |
| --- | --- | --- |
| O=C(NC(=O)c1c(F)cccc1F)Nc1cc(Cl)c(OC(F)(F)C(F)F)c(Cl)c1 | 0.977 | 0.962 |
| O=[N+]([O-])c1ccc(Oc2ccc(Cl)cc2Cl)cc1 | 0.967 | 0.981 |
| O=C(Nc1ccccc1-c1ccc(Cl)cc1)c1cccnc1Cl | 1.01 | 1.01 |
| O=C(NC(=O)c1ccccc1Cl)Nc1ccc(OC(F)(F)F)cc1 | 0.918 | 0.951 |
| O.[Br-].[Br-].c1cc[n+]2c(c1)-c1cccc[n+]1CC2 | 1.04 | 1.01 |
| CON(C)C(=O)Nc1ccc(Br)cc1 | 1.06 | 0.999 |
| CC1=C(C(=O)Nc2ccccc2)SCCO1 | 1.08 | 1.08 |
| Nc1ccncc1 | 0.981 | 0.981 |
| O=C(O)COc1cc(Cl)c(Cl)cc1Cl | 0.966 | 1.02 |
| O=C(Cc1ccccc1)N/C(=N\OCC1CC1)c1c(C(F)(F)F)ccc(F)c1F | 0.976 | 0.968 |
| CCc1ccc(C(=O)NN(C(=O)c2cc(C)cc(C)c2)C(C)(C)C)cc1 | 0.945 | 0.952 |
| COc1ccc(/C(=C/C(=O)N2CCOCC2)c2ccc(Cl)cc2)cc1OC | 1.06 | 0.987 |
| CCCCC(CC)COC(=O)c1ccccc1C(=O)OCC(CC)CCCC (stereo unspecified) | 0.971 | 0.967 |
| O=C(O)c1cc(Oc2ccc(C(F)(F)F)cc2Cl)ccc1[N+](=O)[O-] | 0.963 | 0.987 |
| CCC(C)(C)c1ccc(O)cc1 | 0.995 | 0.995 |
| CS(=O)(=O)c1ccc(C(=O)C2C(=O)CCCC2=O)c(Cl)c1 | 1.04 | 0.994 |
| CS/C(C)=N/OC(=O)N(C)SN(C)C(=O)O/N=C(\C)SC | 1.01 | 0.955 |

| Structure (SMILES) | growth AUC [1] | growth AUC [2] |
| --- | --- | --- |
| CCN(Cc1ccc(Cl)nc1)/C(=C/[N+](=O)[O-])NC | 1 | 1 |
| CC1COC(Cn2cncn2)(c2ccc(Oc3ccc(Cl)cc3)cc2Cl)O1 (stereo unspecified) | 0.823 | 0.962 |
| O=C(Nc1ccc(F)cc1F)c1cccnc1Oc1cccc(C(F)(F)F)c1 | 0.933 | 0.958 |
| CC(Cc1ccc(C(C)(C)C)cc1)CN1CCCCC1 (stereo unspecified) | 0.976 | 1 |
| COc1cnc(OC)n2nc(NS(=O)(=O)c3c(OCC(F)F)cccc3C(F)(F)F)nc12 | 1.01 | 0.959 |
| CCOP(=O)(Sc1ccccc1)Sc1ccccc1 | 0.946 | 0.948 |
| CCOP(=S)(OCC)SCS(=O)(=O)C(C)(C)C | 1.02 | 0.984 |
| CO/C=C(/C(=O)OC)c1ccccc1Oc1cc(Oc2ccccc2C#N)ncn1 | 0.961 | 0.991 |
| COP(=S)(OC)SCn1nnc2ccccc2c1=O | 1.09 | 0.969 |
| ClC1=C(Cl)C2(Cl)[C@H]3[C@@H]4O[C@@H]4[C@H](Cl)[C@H]3C1(Cl)C2(Cl)Cl (single isomer, unassigned; isomer b) | 0.894 | 0.961 |
| CCOC(=O)CCN(Cc1ccccc1)SN(C)C(=O)O/N=C(/C)SC | 0.987 | 0.976 |
| CNC(=S)S | 1.1 | 0.997 |
| COP(=O)(OC)O/C(=C\Cl)c1ccc(Cl)cc1Cl | 1.03 | 1 |
| Nc1cc(Cl)cc(Cl)c1 | 1.07 | 1.01 |
| COc1cc(OC)nc(NC(=O)NS(=O)(=O)c2ncccc2C(=O)N(C)C)n1 | 1.01 | 0.975 |
| CCOc1ccccc1OS(=O)(=O)NC(=O)Nc1nc(OC)cc(OC)n1 | 0.92 | 0.966 |

From the supplement of paper PMC12669032
